According to PubChem BioAssay:
The source made the active and inactive calls.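 How the source made its calls: active means viability at or under a set limit in both replicates, limit being median viability minus 3 SD (cut at about 48% in these data, passing the limit was not always enough); inconclusive means at or under the limit in just one replicate; inactive means at or above the limit in both replicates.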

assay: growth inhibitors of H69AR lung tumor, primary screen, human, duplicate replicates (AID 580); conditions: H69AR lung tumor cells viability, ATP luminescence, 72 h; at 10 µM; active compounds read low;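 further: 100% = mean luminescence of untreated wells and 0% = no signal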

Row | SMILES | viability
1 | CCN(CC)S(=O)(=O)c1ccc2oc(C(=O)O)c(C)c2c1 | 103% (inactive)
2 | COCCN1CN(S(=O)(=O)c2ccccc2)c2nc3ccccc3nc21 | 98% (inactive)
3 | COc1ccc(S(=O)(=O)NCc2ccc(C(=O)O)cc2)cc1 | 95.8% (inactive)
4 | Cc1ccc2c(c1)sc1ncc(NC(=O)c3ccccc3)c(=O)n12 | 91.7% (inactive)
5 | CCOC(=O)N1CCC(N2C(=O)c3ccccc3C2Nc2cccnc2)CC1 (stereo not given) | 85.7% (inactive)
6 | CCCCOC(=O)CSc1nc2c(cc1C#N)C(=O)CC(C)(C)C2 | 78.8% (inactive)
7 | CN(C)c1cccc(NC(=O)CCc2ccccc2)c1 | 94.5% (inactive)
8 | CCc1nc(N[C@@H](Cc2c[nH]c3ccccc23)C(=O)O)c2oc3ccccc3c2n1 | 82.1% (inactive)
9 | O=C(CSc1nnc(C2COc3ccccc3O2)o1)N1CCCc2ccccc21 (stereo not given) | 92.3% (inactive)
10 | COc1ccc(CCNc2oc(-c3ccccc3OC)nc2C#N)cc1 | 95.2% (inactive)
11 | CCCn1c(SCC(=O)NC(C)(C)C)nnc1C(C)C | 93% (inactive)
12 | COc1cc(N=c2ssnc2Cl)cc(OC)c1 | 3.23% (active)
13 | COCCn1c(=O)[nH]c2cc(C(=O)N3CCN(Cc4ccc5c(c4)OCO5)CC3)ccc2c1=O | 93.1% (inactive)
14 | CCCCCC1CC(CC#CCN2CCOCC2)C(=O)O1 (stereo not given) | 93.8% (inactive)
15 | CC(NC(=O)c1ccco1)c1ccc2c(c1)OCCO2 (stereo not given) | 96.3% (inactive)
16 | Cn1c(=O)[nH]c(=O)c2c1nc(N1CCCCCC1)n2CCCSc1nc2ccccc2o1 | 80.7% (inactive)
17 | O=S(=O)(c1ccc(S(=O)(=O)N(Cc2ccco2)Cc2ccccc2Cl)cc1)N1CCCC1 | 76.6% (inactive)
18 | CCOC(=O)c1[nH]c(C)c(C(=O)Nc2ccccc2F)c1C | 16.1% (active)
19 | C=CCN(CC=C)C(=O)CN1C(=O)c2ccccc2C1=O | 92.2% (inactive)
20 | COc1ccccc1C(=O)NC(C)C(c1cccs1)N1CCN(C)CC1 (stereo not given) | 91.1% (inactive)

Row | SMILES | viability
21 | O=C(CSc1nnnn1C1CCCC1)N1CCN(C(=O)c2ccco2)CC1 | 105% (inactive)
22 | Cc1ccccc1-c1nc(CS(=O)(=O)CC(=O)N(C)C2CCCCC2)c(C)o1 | 92.7% (inactive)
23 | O=S(=O)(c1ccc(OCC(O)CN2CCN(c3ccccc3)CC2)cc1)N1CCOCC1 (stereo not given) | 96.4% (inactive)
24 | O=C(C1CCCO1)N1CCN(C(c2ccccc2)c2ccccc2)CC1 (stereo not given) | 96% (inactive)
25 | CCn1nnnc1SCC(=O)N1CCOCC1 | 97.6% (inactive)
26 | CC(NC(=O)c1ccc2c(c1)OCO2)C(c1cccs1)N1CCOCC1 (stereo not given) | 105% (inactive)
27 | CCC12CN3CC(CC)(CN(C1)C3c1ccc(OC(C)C)cc1)C2=O (stereo not given) | 105% (inactive)
28 | O=C1CCC(c2ccccc2)N1C(=O)c1cccnc1 (stereo not given) | 98.8% (inactive)
29 | CCOC(=O)CSc1nnc(CNC(=O)c2cccs2)n1-c1cc(OC)ccc1OC | 99.3% (inactive)
30 | Cn1c(=O)c2c(nc(NCc3ccco3)n2C/C=C/c2ccccc2)n(C)c1=O | 101% (inactive)
31 | O=C(CS(=O)(=O)c1cn(Cc2ccc(Cl)cc2)c2ccccc12)N1CCOCC1 | 97% (inactive)
32 | CCN(C(=O)CN1CCN(c2ccccc2OC)CC1)c1c(N)n(Cc2ccccc2)c(=O)[nH]c1=O | 100% (inactive)
33 | CCn1c(CNc2ccc(C)cc2)nnc1SCC(=O)NCc1ccccc1 | 86.6% (inactive)
34 | CCOC(=O)N1CCC(NC(=O)C2CCCN2C(=O)OCc2ccccc2)CC1 (stereo not given) | 90.7% (inactive)
35 | Cc1ccc(-c2nnc(-c3ccc(Br)cc3)o2)o1 | 86.1% (inactive)
36 | CN(C)S(=O)(=O)c1ccc(C(=O)N2CCCC2c2nc3ccccc3s2)cc1 (stereo not given) | 94.9% (inactive)
37 | CC(=O)c1c(OCC(=O)O)ccc2c(C)cc(=O)oc12 | 91.8% (inactive)
38 | Cc1ccc2cc(C(c3nnnn3CC3CCCO3)N3CCc4ccccc4C3)c(=O)[nH]c2c1 (stereo not given) | 100% (inactive)
39 | O=C(c1ccccc1)N1CCN(CC2CC=CCC2)CC1 (stereo not given) | 96.1% (inactive)
40 | Cc1ccccc1-c1nc(CS(=O)(=O)CC(=O)NCc2ccccc2)c(C)o1 | 96.5% (inactive)
